Screening data: PubChem BioAssay, National Center for Advancing Translational Sciences (NCATS)
An excerpt weighted towards active compounds, which were near 10% of everything screened.
MCF10A rereplic: A quantitative high throughput screen for small molecules that induce DNA re-replication in MCF 10a normal breast cells. MCF 10A DNA re-replication, Hoechst nuclear intensity, 48 h. Potency, µM (doses to about 46.1 µM), inactives show at the top dose activity, positive = re-replication, actives largely listed as activators. 2.9% of 350,000 active. AID 624296, 2012; note: % of control where 0% means no effect; nearly all actives have a fitted effect of over 50% in size
VP16 counter: VP16 counterscreen qHTS for inhibitors of ROR gamma transcriptional activity | Potency, µM (top dose mostly 53.6 µM), for inactives: top-dose activity, negative = inhibition, hits mostly inhibitors | 3.5% of 310,000 active | Drosophila S2 Gal4-VP16 UAS-luciferase, luminescence, 20 h;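 note: Gal4-VP16 expression switched on by copper sulfate through the metallothionein promoter; % is set by controls: 0 for no effect and ±100 for the full control effect; nearly all actives have a fitted effect of over 50% in size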
SW480 rerep: A quantitative high throughput screen for small molecules that induce DNA re-replication in SW480 colon adenocarcinoma cells | SW480 DNA re-replication, Hoechst DNA content imaging, 48 h | Potency, µM (doses to about 46.1 µM), inactives show at the highest dose re-replication activation, actives largely listed as activators | 1.8% of 340,000 active | AID 624297, 2012; note: % of control where 0% means no effect; nearly all actives have a fitted effect of over 55% in size
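Compounds, transferred as 23 nL by pin tool, were incubated with cells for 48 hr; DNA content per nucleus was then quantified by Hoechst staining and fluorescence plate imaging.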
RORg inh: qHTS for inhibitors of ROR gamma transcriptional activity. Nuclear receptor ROR-gamma (Mus musculus), P51450. Drosophila S2 Gal4-RORgamma UAS-luciferase reporter, 20 h. Potency, µM (titrated, usually from 53.6 µM), for the others: top-dose activity change, negative = inhibition, hits mostly inhibitors. 5.4% of 310,000 active; note: % is set by controls: 0 for no effect and ±100 for the full control effect; nearly all actives have a fitted effect of over 60% in size
Target sequence (P51450 whole entry, looked up, the tested form may be a part): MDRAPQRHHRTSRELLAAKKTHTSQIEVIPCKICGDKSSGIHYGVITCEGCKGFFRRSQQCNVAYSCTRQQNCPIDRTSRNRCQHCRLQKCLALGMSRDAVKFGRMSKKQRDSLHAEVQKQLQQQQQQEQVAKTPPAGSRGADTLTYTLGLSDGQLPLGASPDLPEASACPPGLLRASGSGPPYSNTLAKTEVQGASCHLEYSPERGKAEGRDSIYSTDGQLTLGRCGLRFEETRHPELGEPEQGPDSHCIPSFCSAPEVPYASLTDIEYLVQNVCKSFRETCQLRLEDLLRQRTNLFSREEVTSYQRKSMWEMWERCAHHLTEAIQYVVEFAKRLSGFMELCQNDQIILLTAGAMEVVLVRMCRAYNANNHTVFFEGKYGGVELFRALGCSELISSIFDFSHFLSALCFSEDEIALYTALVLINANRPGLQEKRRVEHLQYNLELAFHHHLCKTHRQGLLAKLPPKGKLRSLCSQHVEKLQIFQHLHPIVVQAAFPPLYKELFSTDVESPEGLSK
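Stable Schneider cell line, Gal4 DNA-binding domain fused to ROR gamma, UAS-luciferase. Cmpd 1 hr RT → CuSO4 700 uM final → 20 hr RT → luciferase reagent 10 min → luminescence.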
ELG1 repair inh: qHTS screen for small molecules that inhibit ELG1-dependent DNA repair in human embryonic kidney (HEK293T) cells expressing luciferase-tagged ELG1 | 2.3% of 330,000 active | AID 504467, 2011 | HEK293T ELG1-luciferase reporter, luminescence, 16 h; DNA damage induced by 5-fluorouridine | Potency, µM (top dose mostly 46.1 µM), inactives show top-dose activity change, negative = inhibition, actives largely listed as inhibitors; note: % is set by controls: 0 for no effect and ±100 for the full control effect; nearly all actives have a fitted effect of over 55% in size
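Reporter activity after DNA damage by 5-fluorouridine is monitored. Compound-treated cells incubate 16 hr at 37 °C, then ONE-Glo is added for 30 min before luminescence reading.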
Active calls of the source: *; u = inconclusive; x = not tested or not shown; ! = not confirmed by another sample; [ ] = remark or other dose. Calls come from the whole dose curve; as a rule, active = well fitted curve in the direction sought with a large enough effect; inconclusive = small, poorly fitted or top-dose-only effect, or another doubt; inactive = no such curve, though single readings can be large; an effect the other way counts as inactive or inconclusive. Potency is the fitted concentration of half-maximal effect.

SMILES	MCF10A rereplic	VP16 counter	SW480 rerep	RORg inh	ELG1 repair inh
COc1ccccc1CCc1nnc(CCC(=O)NCC[C@@H]2C[C@@H]3C=C[C@H]2C3)o1	20.4%	-0.2%	2.2%	u	-6.7%
Cc1cc(C)n(-c2nc(SCCN(C)C)c3c4c(sc3n2)CCCC4)n1	u	7.94µM*	u	2.82µM*	10.9%
COc1cccc2cc(C(C)N(CCCN3CCOCC3)C(=S)Nc3cccc(C)c3C)oc12 (stereo not given)	8.2%	-8.2%[10 µM]	5.2%	11.2µM*	-2.8%
O=C(O)CCN1C(=O)/C(=C2\C(=O)N(Cc3ccccc3Cl)c3ccccc32)SC1=S	x	1.0%	x	-1.5%	18.8%
CCOC(=O)c1ccc(N2C(=O)C3CCCN3C2=S)cc1 (stereo not given)	3.3%	x	4.5%	x	u
C=CCNC(=S)N/N=C/c1cn(C)c2ccccc12	-14.3%	-8.5%	3.0%	26.8%	u
Cc1ccc(C(c2nnnn2CCc2ccccc2)N2CCC(C)CC2)cc1 (stereo not given)	u	14.1µM*	27.6%	u	-6.7%
COc1cccc(N2CCN(c3c(C#N)c(C(F)(F)F)nn3C)CC2)c1	-7.4%	4.3%	-1.5%	11.9%	14.6µM*
CC(NC(=O)COC(=O)c1ccccc1SCC(=O)N1CCCC1)c1ccccc1 (stereo not given)	-1.7%	x	-3.3%	x	13.8%
CC(=O)OCC(=O)[C@@]1(O)CCC2C3CCC4=CC(=O)C=CC4(C)C3C(O)C[C@]21C (stereo not given in full)	-0.3%	-0.2%	-11.8%	1.2%	x
O=[N+]([O-])c1ccc(Sc2n[nH]c(-c3ccc(Cl)cc3Cl)n2)nc1	u	7.08µM*	-10.0%	0.891µM*	7.9%
COc1cccc(C2NC(=O)NC(C)=C2C(=O)OCC2CCCCC2)c1 (stereo not given)	2.6%	-4.7%	-7.4%	-4.2%	17.8%
C=CCc1cccc(/C=N/n2cnnc2)c1O	1.2%	-11.6%[0.365 µM]	26.1%	7.08µM*	5.0%
CCCn1c(=O)c(C(=O)NCCc2ccc(OC)c(OC)c2)c(O)c2ccccc21	1.03µM*	u	-4.0%	11.2µM*	-29.6%
CCCCNc1c(-c2ccc(OC)c(SC3CCCCC3)c2)nc2ccc(C)cn12	7.31µM*	x	105.2%	x	u
Cc1nc(C(F)(F)F)c(C(=O)N/N=C(\N)c2ccccn2)s1	u	u	7.31µM*	u	u
O=C1NC(=S)S/C1=C\C=C\c1ccc([N+](=O)[O-])o1	30.0%	4.47µM*	u	5.62µM*	u
Cc1ccc([N+](=O)[O-])c2cccnc12	0.5%	2.8%	-13.9%	-13.9%	14.2%
Cc1ccc2nc3cc([N+](=O)[O-])cc([N+](=O)[O-])c3cc2c1	u	2.24µM*	0.651µM*	u	5.3%
Cc1c(C(=O)Nc2nccs2)oc2ccc(F)cc12	-3.3%	x	1.6%	x	u
COCc1c(Br)c(C)nc(OCC(=O)N/N=C/c2ccc(C)o2)c1C#N	0.731µM*	-8.1%	7.9%	-14.8%	-0.9%
C[C@H]1O[C@@H](O[C@H]2[C@@H](O)C[C@H](O[C@H]3[C@@H](O)C[C@H](O[C@H]4CC[C@@]5(C)[C@H](CC[C@@H]6[C@@H]5C[C@@H](O)[C@]5(C)[C@@H](C7=CC(=O)OC7)CC[C@]65O)C4)O[C@@H]3C)O[C@@H]2C)C[C@H](O)[C@@H]1O	u	-7.8%	0.411µM*	1.58µM*	0.164µM*
COC(=O)[C@@]12CCCN1[C@H](c1ccc(-c3ccc(Cl)c(Cl)c3)cc1)[C@H]1C(=O)N(C)C(=O)[C@H]12	u	x	0.5%[9.22 µM]	x	u
CCCOc1ccc2ccccc2c1/C=N/n1c(C)nnc1-n1nc(C)cc1C	10.3µM*	1.0%	20.6µM*	0.0%	u
CN(C)c1ccc(/C=N/NC(=O)CN(c2cccc(Cl)c2)S(C)(=O)=O)cc1Br	7.9%	-9.4%	-6.0%	4.2%	20.6µM*
SMILES	MCF10A rereplic	VP16 counter	SW480 rerep	RORg inh	ELG1 repair inh
COc1ccc(Cl)cc1NC(=O)CSc1nc2sccc2c(=O)[nH]1	20.6µM*	-6.9%	-4.7%	20.0%	6.8%
CC(C)(C)OC(=O)[C@H](Cc1ccccc1)NC(=O)c1[nH]cnc1C(=O)Nc1cccc(Cl)c1	14.6µM*	3.98µM*	6.8%[9.22 µM]	4.47µM*	u
CC1CN(C(=O)N2c3ccccc3Sc3ccccc32)CC(C)O1 (stereo not given)	u	3.55µM*	7.8%	31.4%	12.5%
O=C(CCC(=O)Nc1ccc(F)cc1)N/N=C/c1ccccc1	3.8%	-7.3%	-20.8%	15.1%	-1.2%
Cc1ccc(S(=O)(=O)NC(=S)NC2CCCCC2)cc1	0.5%	14.1µM*	1.7%	3.16µM*	-2.7%
O=S(=O)(NC(=S)NC1CCCCC1)c1ccc(Cl)cc1	0.1%	5.62µM*	-78.8%	2.24µM*	-1.2%
CCN(CC)S(=O)(=O)c1cc(C(=O)OCC(=O)NC(=O)c2cccn2C)ccc1C	-1.3%	-8.2%	-5.8%	28.7%	u
CC1CN(C(=O)/C=C/c2ccc([N+](=O)[O-])s2)CC(C)O1 (stereo not given)	u	u	8.2µM*	u	u
Cc1ccc(C2=NN(S(=O)(=O)c3ccccc3)C(c3ccco3)C2)cc1 (stereo not given)	6.3%	x	-38.9%	x	-0.9%
CCn1c(SCC(=O)Nc2ncc(C(F)(F)F)cc2Cl)nnc1-c1ccccc1	-1.3%	u	4.2%	28.4%	3.2%
COC(=O)[C@@H]1C[C@@H]2CC[C@@H](O)C[C@@H]2N1CC1CCCCC1	x	-3.0%	x	-0.2%	x
O=C(NNC(=O)C12CC3CC(CC(O)(C3)C1)C2)c1ccccc1O	2.7%	1.1%	16.4µM*	-37.3%	-3.2%
O=S1(=O)C=C(Sc2nc3ccccc3s2)c2ccccc21	2.91µM*	2.82µM*	u	4.47µM*	u
Cn1c(=O)c2c(nc(NCCOc3ccc(C(C)(C)C)cc3)n2C)n(C)c1=O	16.4µM*	4.2%	-691.1%	35.1%	-17.9%
Cc1[nH]n(C)c(=O)c1[N+](=O)[O-]	u	-7.3%	-10.1%	3.1%	0.9%
CCCCn1c(N)c(N(Cc2ccccc2)C(=O)COc2ccccc2F)c(=O)[nH]c1=O	0.4%	x	u	x	-5.4%
O=C(c1ccccc1)N1N=C(C(F)(F)F)CC1(O)c1ccccc1O (stereo not given)	u	12.6µM*	8.7%	8.91µM*	14.5%
COC1(OC)C(=N/O)/C(=N\O)CCC1O (stereo not given)	16.4µM*	0.7%	12.9%	-14.1%	-1.5%
Cc1nc2ccccc2n1C(=O)c1ccc(Cl)cc1[N+](=O)[O-]	-1.7%	-10.8%	-9.1%	-11.2%	22.2%
Clc1ccccc1C=NNc1ccccn1	-3.6%	x	0.0%	x	x
